# Out of some 310,000 compounds screened, about 18,000 (5.8%) were called active. Inconclusive results (about 22%) are left out. Calls come from the whole dose curve; as a rule, active = well fitted inhibition curve with a large enough effect; inconclusive = small, poorly fitted or top-dose-only effect, or another doubt; inactive = no such curve, though single readings can be large or run the other way. Shown is part of a subset that was picked to be rich in actives. Where a call stands in place of a potency, no number is given.
# Assay: Primary qHTS for delayed death inhibitors of the malarial parasite plastid, 48 hour incubation
# Settings: P. falciparum luciferase growth in erythrocytes; series mostly up to 28.7 µM
# Source text: The goal of this screen is to discover new antimalarial compounds that act by inhibiting the development of the apicoplast in the malarial parasite Plasmodium falciparum. The biochemical processes that make this organelle essential for erythrocytic stage parasites are not well understood. However, antibiotics such as azithromycin and tetracycline, which target the apicoplast translational machinery, have a potent antimalarial effect.
# We have developed a cell-based assay that measures parasite growth based on the expression of an integrated copy of a firefly luciferase reporter. To detect small molecules that cause this "delayed death" phenotype, erythrocytes infected with the luciferase-expressing parasites were incubated with compounds for either one or two generations, corresponding to 48 and 96 hours, respectively. Compounds that inhibit parasite growth in the second generation, but not the first, should be enriched in antimalarials that target the apicoplast. Growth inhibition is detected by a decrease in luciferase activity.
# Assay Provider: David Fidock and Eric Ekland, Columbia University
# Keywords: NIH Roadmap, MLPCN, MLI, MLSMR, qHTS, NCGC, qHTS, malaria, luciferase, viability
# Four microliters of culture medium (RPMI 1640 with 0.5% w/v Albumax (GIBCO), 24 mM sodium bicarbonate and 10 ug/mL gentamycin) were dispensed by a Multi-drop Combi into white solid 1536-well plates (Grenier) and 23 nL compound was added by a pin tool. Four microliters of infected erythrocytes (2% hematocrit, 0.1% parasitemia final concentration) in culture medium were dispensed and the plates incubated for 48 hours at 37 C in 5% CO2. Two microliters of luciferase detection reagent was added and luminescence was detected by a ViewLux (PerkinElmer) reader.
# Potency is the fitted concentration of half-maximal effect.
row,Structure (SMILES),Potency
1,O=C(COC(=O)/C=C/c1ccc(OC(F)F)cc1)NC1CCCCC1,inactive
2,COc1ccc(S(=O)(=O)N2CCOCC2)cc1NC(=O)CSc1cc(C)ccc1C,inactive
3,CCc1ccc(NC(=O)C(=O)NNC(=O)c2cccs2)cc1,inactive
4,CSCCC(NC(=O)c1ccc(Cl)cc1Cl)C(=O)NNC(=O)c1csc(N2CCOCC2)n1 (stereo not drawn),inactive
5,CCOC(=O)C1CCN(C(=O)C2CCCN(S(=O)(=O)c3ccc(OC)c(Cl)c3)C2)CC1 (stereo not drawn),inactive
6,Cc1cccc(C(=O)NCC(=O)OCC(=O)N(C)CC(=O)Nc2ccccc2Cl)c1,inactive
7,O=C(NCc1cccc(Cl)c1)C1CCN(c2nnc(N3CCCC3=O)s2)CC1,inactive
8,COc1ccc(NC(=O)CCCC(=O)c2ccccc2)cc1,inactive
9,N#CCCN(C(=O)COC(=O)C1CCN(c2ccc(C(F)(F)F)cn2)CC1)c1ccc(F)cc1,inactive
10,Oc1ccc2ccccc2c1N=Nc1nccs1,13.1 µM (active)
11,O=C1NNC(c2ccccc2)=N/C1=C\c1ccc(Cl)cc1,6.57 µM (active)
12,O=C(NCC(c1cccs1)N1CCOCC1)c1cc(Cl)ccc1[N+](=O)[O-] (stereo not drawn),inactive
13,O=C(CN1CCN(S(=O)(=O)/C=C/c2ccccc2)CC1)Nc1ccc(N2CCOCC2)cc1,inactive
14,COc1ccc(NS(=O)(=O)c2cccc(C(=O)NCCc3ccc(S(N)(=O)=O)cc3)c2)cc1,inactive
15,CCC(C)(C)n1nnnc1C(c1cccs1)N1CCN(c2nc3ccccc3s2)CC1 (stereo not drawn),11.7 µM (active)
16,Cc1cc(NC(=O)CCC(=O)N(CC(=O)NC2CCCC2)c2ccc(F)cc2)no1,inactive
17,O=C(N/N=C\c1cc2c(cc1Cl)OCO2)c1ccc(Br)s1,inactive
18,CC(=O)N1CCN(C(=O)c2cccc(S(=O)(=O)Nc3ccc(C)cc3)c2)CC1,inactive
19,CC(C)Cn1c(N)c(C(=O)COC(=O)C2CCCN2C(=O)c2cccs2)c(=O)n(C)c1=O (stereo not drawn),inactive
20,COc1c(C)cc(C(=O)C2CCCN(S(=O)(=O)c3c(C)noc3C)C2)cc1C (stereo not drawn),9.28 µM (active)
21,Cc1ccsc1C(=O)NCCc1ccco1,inactive
22,COc1ccc([C@H]2CC(=O)C=C(c3ccc(C)cc3)C2)cc1,inactive
23,O=C(CN1CCN(c2cccc(Cl)c2)CC1)Nc1ccc(S(=O)(=O)N2CCOCC2)cc1,10.4 µM (active)
24,CCOc1ccc(C(=O)NC(=S)Nc2ccc(N3CCOCC3)c(Cl)c2)cc1[N+](=O)[O-],inactive
25,COC(=O)[C@H](Cc1ccccc1)NC(=O)Nc1ccc(OC)cc1,inactive
26,CCN(CC(=O)Nc1ccc(NC(C)=O)cc1)C(=O)CSC(=S)N1CCCC1,inactive
27,CCCCn1c(N)c(N(CC(C)C)C(=O)CN(C)S(=O)(=O)c2ccc(F)cc2)c(=O)[nH]c1=O,inactive
28,C=CCn1c(C)cc(C(=O)CN2C(=O)c3ccccc3C2=O)c1C,inactive
